Results from PubChem BioAssay AID2717 (Broad Institute, 2010).
Among all 300,000 compounds or so, about 3,200 (1.1%) were called active. Shown is part of a subset that was picked to be rich in actives. Values without a mark were called inactive. No stated cut-off is given here; in the data, active means inhibition above about 75%; inconclusive means no clear call, values can overlap the other calls; inactive means below that; tested in HMLE shEcad cells.

assay: growth suppression of cancer stem-like cells – cell-based, luminescence, primary screen (AID 2717); details: cancer stem cell-like cells viability, at 7.5 µM, hits give high values

SMILES | inhibition
CN1CCN(c2ccc(S(=O)(=O)Nc3ccccc3)cc2[N+](=O)[O-])CC1 | 49.9%
COc1ccc(-c2c(-c3cc(OC)cc(OC)c3)n(C)c3ccc(-c4ccn[nH]4)cc23)cc1 | 109% (active)
COc1ccc(-c2sc3ccccc3c2-c2ccc(OCCN3CCOCC3)cc2)cc1 | 136% (active)
COc1ccc(CCNc2nc3ccc(C)cc3n3cnnc23)cc1OC | -23.4%
COc1cc(/C=N/O)cc(Br)c1OCc1cccc(Cl)c1 | 80.5% (active)
Cc1ccc(C(=O)Nc2nc3ccc(Cl)cc3s2)o1 | 18.8%
CC1=NN(c2ccc(Cl)c(C(=O)O)c2)C(=O)/C1=C/c1ccc(-c2ccccc2[N+](=O)[O-])o1 | 12.7%
O=C1c2ccccc2C(=O)N1CCC#Cc1ccc2cc(C3(O)CCCCC3)oc(=O)c2c1 | 4.37%
CC(C)(C)OC(=O)N[C@H](C(=O)OC(C)(C)C)c1ccc(Br)cc1 | 0.862%
COc1ccc(NC(=O)c2cc3nc(-c4ccccc4)cc(C)n3n2)cc1OC | 5.1%
CC(=O)c1ccc(OCCN2CCOCC2)cc1 | -15.6%
COc1ccccc1OCc1nc2ccccc2s1 | 5.53%
O=C(Cc1nc2ccccc2[nH]c1=O)c1ccc(Cl)cc1 | -22.9%
CCOC(=O)C1=C(NC(=S)NC(=O)c2ccccc2)c2ccccc2CC1(C)C | 3.23%
O=C(NCCc1ccco1)c1ccc(OCc2cn3ccccc3n2)cc1 | -8.4%
Cc1csc(=O)n1CC(=O)Nc1ccc(S(C)(=O)=O)cc1 | -16.8%
CCN1/C(=C/c2ccc3ccc(C)cc3[n+]2CC)Sc2ccccc21 | 17.6%
Cc1cccc(C)c1NC(=O)CNC(=O)c1ccc2c(c1)OCCO2 | 14.6%
Cc1ccc(CCC(=O)Nc2ncc(Cc3cc(Cl)ccc3Cl)s2)o1 | 86.2% (active)
COc1ccc(S(=O)(=O)N2CCOCC2)cc1NC(=O)CSc1nnc(NC2CC2)s1 | -7.56%
C=CC[C@@H](CC(=O)N[C@@H](CO)Cc1ccccc1)C(=O)N[C@H](COC(=O)[C@H](CC=C)CC(=O)OC(C)(C)C)Cc1ccccc1 | -16.7%
CC(=O)C(CC(=O)N1CCCC1)C(=O)Nc1ccc(Cl)cc1 (stereo not given) | -5.74%
O=C(COC(=O)C1CCCO1)Nc1nc(-c2ccc(F)cc2)cs1 (stereo not given) | -5.39%

SMILES | inhibition
COc1ccc(NS(=O)(=O)c2cc(NC(=O)c3ccc(S(=O)(=O)N(C)C)cc3)ccc2N2CCOCC2)cc1 | -5.14%
COc1ccc2[nH]cc(/C=C(/C#N)S(=O)(=O)c3ccccc3)c2c1 | 12.3%
COCCNc1cc(-c2ccccc2)nc2cc(-c3cccc(F)c3)nn12 | 85.5% (active)
CCOC(=O)CCCNC(=O)COC(=O)/C=C/c1ccc2c(c1)OCO2 | -10.5%
COc1ccc2c(c1)O/C(=C\c1ccccc1O)C2=O | -1.63%
Cc1cccc(C(=O)OCC(=O)NC(C)C2CC3CCC2C3)c1O (stereo not given) | -4.77%
Cc1ccc2c(c1)C1C[N+](C)(CC(=O)c3ccccc3)CCC1N2C(=O)c1ccccc1Cl (stereo not given) | -11.4%
COC(=O)C1CCN(C(=O)COC(=O)c2cc(S(=O)(=O)N3CCOCC3)ccc2C)CC1 | 4.55%
Cc1ccc(C2CC(=O)NC(SCC(=O)OCc3ccccc3)=C2C#N)o1 (stereo not given) | 61.5%
Cc1nnc(N/N=C/c2ccccn2)[nH]c1=O | 121% (active)
COc1cc([N+](=O)[O-])ccc1NC(=O)COC(=O)CCOc1ccc(C)cc1 | 18.1%
CCCCOC(=O)Cn1c(=N)n(CCN(CC)CC)c2ccccc21 | 0.539%
CCCC(CNC(=O)COC(=O)C1=NNC(=O)CC1)c1ccc(Cl)cc1Cl (stereo not given) | -14.7%
O=C(Oc1ccc(-c2nc(-c3ccccn3)no2)cc1)c1ccccc1 | 129% (active)
CCOC(=O)CSC1=C(C#N)C(c2ccco2)C(C(=O)OCc2ccccc2)=C(C)N1 (stereo not given) | -3.25%
CCc1c(C)sc(NC(=O)c2ccc(Br)o2)c1C(=O)OC | 28.8%
COc1ccc(C2(c3ccc(OC)cc3)NC(=O)N(CC(=O)Nc3cc(C)on3)C2=O)cc1 | -19.5%
Cc1ccc2[nH]c(=O)c(CC(=O)O)c(-c3ccccc3)c2c1 | -9.95%
N#CCc1ccc(OC(=O)c2cccnc2)cc1 | 9.72%
COc1ccc(/C=N/Nc2nc3ccccc3c(=O)[nH]2)cc1 | 13%
Oc1ccc(N2CCN(C(=S)NCc3ccccc3)CC2)cc1 | 76.5% (active)
COc1ccc(CCNc2nc(C)cc(C)n2)cc1OC | -36.8%
CCN(CC(=O)Nc1c(F)cccc1F)C(=O)c1ccc(-c2ccc(C(C)=O)cc2)o1 | -4.76%

SMILES | inhibition
COc1ccc(Nc2cc(Cl)ccc2C(=O)O)cn1 | 5.84%
COc1cccc(/C=N/Nc2cc(C)nc(-c3ccccc3O)n2)c1O | 12.2%
O=C(CS(=O)(=O)c1cn(Cc2cccc(F)c2)c2ccccc12)N1CCCCC1 | -3.16%
Cc1ccc(Oc2nc(-c3ccccn3)nc3ccccc23)cc1 | 4.28%
NC(=O)CC(NC(=O)Cc1cccc2ccccc12)c1ccc(NCc2cc(F)ccc2F)c([N+](=O)[O-])c1 (stereo not given) | 4.74%
Cc1ccnc(SCC(=O)Nc2cccc(S(=O)(=O)N3CCOCC3)c2)n1 | -13%
O=[N+]([O-])c1cc(S(=O)(=O)Nc2cccc(Cl)c2)ccc1N=Nc1c(O)[nH]c2ccccc12 | 96.2% (active)
COc1ccc(C(=O)NCc2ccccc2C)cc1S(=O)(=O)NC1CCCC1 | 0.604%
O=C(Nc1cc(-c2ccccc2)nn1-c1ccccc1F)c1ccc([N+](=O)[O-])cc1 | 1.45%
O=C1NC(c2cccc(Cl)c2)Nc2ccccc21 (stereo not given) | 23%
CC(C)NC(=O)Nc1cccc2c1O[C@H](CN(C)S(=O)(=O)c1cccs1)[C@@H](C)CN([C@H](C)CO)C2=O | -18%
Cc1ccc2c(c1)c1ncn(CCC3=CCCCC3)c(=O)c1n2C | 79.2% (active)
O=C(COC(=O)c1cccnc1Cl)Nc1ccc(S(=O)(=O)N2CCOCC2)cc1 | 1.63%
C/C(N)=C(/C#N)C(=O)COC(=O)c1cc(-c2cccc(Br)c2)nc2ccccc12 | 21.7%
Cc1ccc(N2C(=O)C3C4C=CC(CC4)C3C2=O)cc1Br (stereo not given) | 84.8% (active)
CN(CC(=O)Nc1ccc(C(N)=O)cc1)S(=O)(=O)c1ccc2c(c1)OCCO2 | -1.86%
Cc1cc(Cl)ccc1NNC(=O)c1snnc1C | 75.1% (active)
C/C(=N\NC(=S)NC(C)C)c1ccc(C(C)(C)C)cc1 | 77.5% (active)
COc1cccc2sc(NNC(=O)c3nc4ccccc4s3)nc12 | 103% (active)
O=C(NNC(=O)c1ccc(Cl)cc1Cl)c1cccs1 | 5.32%
CSc1ccc(/C=N\NC(=O)COc2ccc(Cl)cc2Br)cc1 | -0.83%
COc1ccc(S(=O)(=O)N2CCN(C(C)C(=O)Nc3ccc(C(C)C)cc3)CC2)cc1 (stereo not given) | -10.6%
c1ccc(-c2cc(N3CCCCC3)c3ccccc3n2)cc1 | 38.6%

SMILES | inhibition
C=CCC[C@@H](Cc1ccc(F)cc1)C(=O)OC[C@@H](C)NC(=O)[C@H](CC=C)CC(=O)N(CCO)Cc1ccccc1 | -1.95%
CNC[C@@H]1Oc2c(NS(C)(=O)=O)cccc2C(=O)N([C@@H](C)CO)C[C@H]1C | -11.8%
Cc1c(C(=O)N2CCCc3ccccc32)sc2nc(-c3ccccc3)cn12 | 36.7%
COc1ccc(/C=C/C(=O)Nc2ccc(C)cc2)cc1S(=O)(=O)N1CCOCC1 | -2.38%
N#Cc1c(-c2ccccc2)nc(SCc2ccc([N+](=O)[O-])cc2)[nH]c1=O | 3.97%
CCCCC(=O)Nc1ccc(C(=O)Nc2cc(C(F)(F)F)ccc2Cl)cc1 | 5.17%
O=C(N/N=C/c1cccc([N+](=O)[O-])c1)c1ccncc1 | 0.983%
CC1CCCCC1NC(=O)COc1ccc(C#N)cc1 (stereo not given) | -1.85%
Cc1nc2ccc(NC(=O)c3cccc(S(=O)(=O)N4CCOCC4)c3)cc2s1 | -13.4%
CC(C)=CCCC1(C)C=Cc2c(ccc3c2[nH]c2cc(O)c(C)cc23)O1 (stereo not given) | 101% (active)
O=C(CC1SCCNC1=O)Nc1ccc(Cl)c(Cl)c1 (stereo not given) | -15.9%
O=C(/C=C/Sc1ncn[nH]1)c1ccc(Cl)cc1 | 112% (active)
COc1cccc(-c2ccc3c(c2)S(=O)(=O)c2cccc(C(=O)O)c2C3=O)c1OC | 7.27%
COc1cc(/C=N/O)ccc1OCc1ccc([N+](=O)[O-])cc1 | 1.34%
COc1ccccc1-c1nnc(-c2ccc(F)cc2)o1 | 4.47%
O=C(Cn1cnc2c(OCc3ccccc3)ncnc21)NCCCn1ccnc1 | -10.9%
O=S(=O)(Nc1ncnc2sccc12)c1cccc(F)c1 | -7.13%
CCc1cc2c(N3CCN(c4nnc(CC)s4)CC3)ncnc2s1 | 1.61%
Cc1oc2c(F)c(F)c(F)c(F)c2c1S(=O)(=O)Nc1cccc(C(F)(F)F)c1 | 97.3% (active)
Cc1cccc(-c2nc(Nc3ccc(O)cc3)c3ccccc3n2)c1 | 94% (active)
Cc1cc(OCCN2CCCC2)ccc1C(C)C | 1.11%
